# Compounds with a hit are over-represented: about 0.56% of the library has one in this group of screens.
# EPAC2 antag: EPAC2 (human) antagonism. EPAC2 GEF exchange of Rap1B-BODIPY-GDP, fluorescence. Q8WZA2. 360,000 tested, 0.18% active. Potency, µM (doses to about 114 µM), for the others: at the top dose activity, negative = inhibition, actives largely listed as inhibitors; also: potency is read from the fitted curve at half-maximal effect; % is scaled to controls: 0 for no effect and ±100 for the full control effect; nearly all actives have a fitted effect of over 45% in size
# LDHA block: inhibitors of human lactate dehydrogenase A; P00338; activity change, % (values are at about 110 or 230 µM); purified LDHA, NADH/diaphorase-resazurin fluorescence; stronger effect = lower value; 480,000 tested, 0.15% active; in the data active = activity change below about -30%; inconclusive = mostly about -25% to -30%;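 also: plate controls were DMSO wells for no effect and wells without enzyme for full effect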
#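 Human LDH5 (2 nM) was incubated with 0.06 mM NADH and 0.2 mM pyruvate for 5 min at room temperature in Tris pH 7.4. Remaining NADH was coupled through diaphorase/resazurin, and resorufin fluorescence was read at 0 and 20 min.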
# USP1-UAF1 inh: blocks the human USP1/UAF1 deubiquitinase complex | 390,000 tested, 0.23% active | Potency, µM (series often up to 57.1 µM), for inactives: at the highest dose activity change, negative = inhibition, actives largely listed as inhibitors | O94782 | recombinant USP1/UAF1, Ub-Rhodamine cleavage fluorescence; also: potency is read from the fitted curve at half-maximal effect; % is scaled to controls: 0 for no effect and ±100 for the full control effect; nearly all actives have a fitted effect of over 60% in size
#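 High-throughput fluorogenic screen: 1nM USP1/UAF1 complex, Ub-Rho substrate 150nM final, 50mM HEPES pH 7.8 with 0.5mM EDTA, 0.1 mg/ml BSA, 1mM TCEP and 0.01% Tween-20.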
# EPAC2 ag: EPAC2 (human) agonism. Q8WZA2. EPAC2 activation, biochemical qHTS; response scale: 100% = 6.5 mM cAMP response. Potency, µM (doses to about 154 µM), for inactives: at the highest dose activation, usual class: activators. 360,000 tested, 0.079% active; also: potency is read from the fitted curve at half-maximal effect; nearly all actives have a fitted effect of over 50% in size
#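 Readout is BODIPY fluorescence (480 nm excitation, 540 nm emission), which falls as labeled GDP is exchanged off Rap1B. EPAC2 at 100 nM acted on 250 nM RAP1B-BODIPY-GDP with 50 uM GDP present.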
# EPAC1 agonist: agonists of human EPAC1; EPAC1 agonist qHTS, biochemical assay; response scale: 100% = response to 6.5 mM cAMP; O95398; Potency, µM (series often up to 154 µM), for the others: at the top dose activation, usual class: activators; 360,000 tested, 0.073% active; AID 720707; also: potency is read from the fitted curve at half-maximal effect; nearly all actives have a fitted effect of over 60% in size
# Target sequence (O95398 whole entry, looked up): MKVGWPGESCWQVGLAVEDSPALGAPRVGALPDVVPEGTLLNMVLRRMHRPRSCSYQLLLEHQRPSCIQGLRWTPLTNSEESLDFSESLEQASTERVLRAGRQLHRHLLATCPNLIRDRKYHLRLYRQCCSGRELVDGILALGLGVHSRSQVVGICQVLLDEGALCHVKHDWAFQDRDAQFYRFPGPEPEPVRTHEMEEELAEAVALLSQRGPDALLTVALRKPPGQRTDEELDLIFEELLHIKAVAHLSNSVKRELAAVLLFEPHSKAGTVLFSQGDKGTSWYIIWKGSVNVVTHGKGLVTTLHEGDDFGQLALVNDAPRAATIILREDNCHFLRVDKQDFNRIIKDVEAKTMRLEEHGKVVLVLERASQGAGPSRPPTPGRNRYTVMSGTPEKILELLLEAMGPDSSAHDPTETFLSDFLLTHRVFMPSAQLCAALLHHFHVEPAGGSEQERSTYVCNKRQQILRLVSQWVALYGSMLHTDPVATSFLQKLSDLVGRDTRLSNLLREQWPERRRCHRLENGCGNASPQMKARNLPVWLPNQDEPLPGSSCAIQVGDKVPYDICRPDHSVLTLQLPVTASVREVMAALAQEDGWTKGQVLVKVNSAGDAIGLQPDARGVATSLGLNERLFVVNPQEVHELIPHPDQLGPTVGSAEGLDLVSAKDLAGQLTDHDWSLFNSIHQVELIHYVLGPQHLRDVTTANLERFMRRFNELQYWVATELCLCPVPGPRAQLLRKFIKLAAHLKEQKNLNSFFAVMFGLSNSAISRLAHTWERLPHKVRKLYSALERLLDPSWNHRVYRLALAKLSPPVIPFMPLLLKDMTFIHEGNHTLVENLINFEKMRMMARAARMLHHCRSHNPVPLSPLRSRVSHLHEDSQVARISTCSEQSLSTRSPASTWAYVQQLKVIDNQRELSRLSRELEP
#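 Read-out is the fluorescence drop as BODIPY-GDP leaves Rap1B (480 nm excitation, 540 nm emission), recorded every 5 minutes over 30 minutes. Reactions held 100 nM EPAC1, 250 nM Rap1B–BODIPY-GDP and 50 uM GDP, with 6.5 mM cAMP setting full activation.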
# EPAC1 antagonist: EPAC1 (human) antagonism. EPAC1 GEF assay, Rap1b-BODIPY-GDP exchange fluorescence. Potency, µM (titrated, usually from 115 µM), without a hit: at the highest dose activity change, negative = inhibition, hits mostly inhibitors. 360,000 tested, 0.14% active. AID 720709;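 also: potency is read from the fitted curve at half-maximal effect; plate controls were vehicle for no effect and positive control for full effect; nearly all actives have a fitted effect of over 50% in size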
# * marks the source's active call; other numbers are inactive results; i = inactive; ? = inconclusive; / = no result given; [ ] = remark or other dose. Unless noted, calls follow the shape of the dose curve; as a rule, active = well fitted curve in the direction sought with a large enough effect; inconclusive = small, poorly fitted or top-dose-only effect, or another doubt; inactive = no such curve, though single readings can be large; an effect the other way counts as inactive or inconclusive.
SMILES,EPAC2 antag,LDHA block,USP1-UAF1 inh,EPAC2 ag,EPAC1 agonist,EPAC1 antagonist
COC(=O)Cc1c(C)c2ccc(O)cc2oc1=O,/,-30*,/,/,/,/
COc1ccc(/C(=N/OC(=O)c2ccccc2Cl)c2nccc3cc(OC)c(OC)cc23)cc1OC,/,6,/,/,/,/
COc1ccc(NC2=C(NCCO)C(=O)c3ccccc3C2=O)cc1,-5%,30,25µM*,-3%,-1%,-27%
N#Cc1c(-c2ccccc2)nc(SCc2cccc(Cl)c2)[nH]c1=O,89µM*,-7,-18%,-11%,-5%,?
O=C(CSc1ncccn1)N1CCN(C(c2ccccc2)c2ccccc2)CC1,0%[57.1 µM],-56*,-18%,9%,9%,10%
O=c1[nH]c(CSc2nnc(-c3ccccc3)n2-c2ccccc2)nc2ccccc12,-2%,4,7%,2%,2%,?
COc1cc(NC(=O)c2ccnc(N)c2)cc(C(=O)Nc2cccc(C(F)(F)F)c2)c1,-7%,1,-21%,4%,-4%,71µM*
CCOc1ccc(C(=O)N/N=C/c2ccc(-c3ccc(S(=O)(=O)Nc4ncccn4)cc3)o2)cc1,-1%,-8,-17%,0%,4%,?
CC(C)(C)c1ccc(-c2nc(SCC(=O)Nc3ccc(Cl)cc3)[nH]c(=O)c2C#N)cc1,/,-31*,-22%,/,/,/
O=C(CN1CCN(C(=O)c2ccco2)CC1)Nc1c2c(nc3c1CCC3)CCCC2,1%,-35*,-9%,9%,16%,-13%
CCOC(=O)c1c(-c2ccc(Cl)cc2)csc1NC(=O)CNCc1ccco1,-9%,-15,-21%,14%,-3%,3%
CCOC(=O)c1ccccc1-c1csc(NS(=O)(=O)c2ccc(Cl)cc2)n1,-6%,-2,-12%,8%,-1%,79µM*
N#Cc1c(C(F)(F)F)cc(-c2ccc(F)cc2)[nH]c1=O,-12%,-4,-1%,-1%,-2%,-24%
O=S(=O)(N=C1C=CC(=NS(=O)(=O)c2ccccc2)c2ccccc21)c1ccccc1,-1%,17,28µM*,6%,10%,-6%
O=C(Nc1ccc(Br)cn1)Nc1ccc(F)cc1F,/,10,/,/,/,/
CCOc1cc(/C=C2\SC(=Nc3ccc(CC)cc3)NC2=O)ccc1OCC(=O)O,3%,-2,-10%,2%,?,35µM*
Cc1cc(C)c(S(=O)(=O)/N=C2\C=C(NS(=O)(=O)c3ccccc3)C(=O)c3ccccc32)c(C)c1,?,8,?,6%,3%,-25%
C=C1CCN([C@@H](Cc2ccccc2)C(=O)O)S(=O)(=O)c2ccccc21,16%,-5,-6%,7%,0%,1%
CCOc1cc(CNCc2ccccc2)ccc1OCc1ccc(Cl)cc1,-5%,-2,-18%,9%,18%,6%
CC(=O)N1CC=C2C(C#N)=C(N)C(C#N)(C#N)C(CCc3ccccc3)C2C1 (stereo unspecified),-22%,16,-22%,24%,20%,-2%
NS(=O)(=O)c1ccc(NC(=O)Cc2c(F)cccc2Cl)cc1,28µM*,-1,-3%,-2%,1%,-18%
Cc1ccc2c(c1)c(=O)c1c3n2CCN(C(=O)CCl)C3CC1 (stereo unspecified),14%,19,32µM*,-11%,1%,-13%
CCCCNc1c2c3c(cccc3n(C)c1=O)C(=O)c1ccccc1-2,201%,4,i,62%,60%,206%
C/C(=N\NC(=O)c1cccc(Cl)c1)c1ccc(C)s1,/,4,/,/,/,/
CCn1c(C)[n+](CCCS(=O)(=O)[O-])c2cc(Cl)c(Cl)cc21,14%,-46*,-7%,10%,0%,10%
SMILES,EPAC2 antag,LDHA block,USP1-UAF1 inh,EPAC2 ag,EPAC1 agonist,EPAC1 antagonist
O=C(c1cccs1)N1C[C@@H](n2cc(C3CC3)nn2)[C@H](O)C[C@@H]1c1ccc(Cl)cc1,6%,-36*,-11%,17%,-14%,6%
CCOc1ccc(NC(=O)/C(C#N)=C\c2ccc(N3CCCC3)c(C)c2)cc1,32%,-10,22µM*,13%,21%,0%
CN1CCN(CC(=O)Nc2ccccc2Oc2ccccc2)CC1,1%,-2,-14%,6%,-13%,-8%
COc1ccc(NC(=O)CN2CCN(Cc3ccc4c(c3)OCO4)CC2)cc1OC,-3%,-37*,-8%,-1%,2%,-16%
CC[C@H]1C(c2ccc(F)cc2)=NN(c2ccccc2)[C@@H]1CO,50µM*,5,-27%,3%,-14%,-14%
O=C(O)c1ccccc1NS(=O)(=O)c1cccc(C(F)(F)F)c1,-5%,5,-2%,4%,3%,5%
CCOc1ccc(S(=O)(=O)Nc2nc3ccccc3nc2-n2ccc(=NC(=O)c3cccs3)cc2)cc1,41%,-12,0%,100µM*,?,-14%
Cc1cc(/C=C2/C(=N)N3C(=NC2=O)SN=C3S(C)(=O)=O)c(C)n1-c1ccccc1F,-14%,-5,?,-3%,-5%,-2%
CCCCCCn1c(=O)n2n(c1=O)C[C@]1(OC(=O)NC3CC3)CN(S(=O)(=O)c3ccc(C)cc3)C[C@]1(O)C2,-12%,-1,-23%,4%,-8%,-8%
Cc1ccccc1-c1nnn(Cc2ncc(-c3ccccc3)o2)n1,/,1,/,/,/,/
CN(C)CCOc1ccc(C(C)(C)c2ccccc2)cc1,18%,-38*,-14%,4%,-2%,2%
CN(C)S(=O)(=O)c1ccc2c(c1)/C(=C/c1cc3c([nH]1)CCCC3)C(=O)N2,12%,-5,32µM*,16%,?,3%
COc1ccc(S(=O)(=O)N2CCCCC2)cc1NC(=O)c1ccccc1,7%,-10,-17%,5%,10%,-5%
COc1ccccc1N1CCN(CC(=O)N2CCCC2)CC1,0%,-37*,4%,11%,4%,-23%
CCC(=O)Nc1ccc(Br)cc1-c1nnc(SC)[nH]c1=O,/,0,/,/,/,/
CCN(CC)CC#CC(OC)(c1ccccc1)c1ccccc1,40µM*,-6,-15%,6%,2%,-15%
Cc1nnc(NC(=O)c2sc3nc(-c4cccs4)cc(C(F)(F)F)c3c2N)s1,-2%,-6,-9%,-12%,-6%,-23%
CCCOc1c(I)cc(/C=C(\C#N)C(=O)OCC)cc1OC,/,0,/,/,/,/
CN(C)C(=O)CCc1ccc(NC(=O)c2ccccc2)cc1,/,1,/,/,/,/
C#CCOCCOCCOCCNc1nc(N2CCN(C(=O)CCCCCCCCCCNC(=O)[C@H](CCCCN)n3cc(C[C@@H](C)CC)nn3)CC2)nc(N2CCN(C(=O)CCCCCCCCCCNC(=O)[C@H](CCCN=C(N)N)n3cc(C[C@@H](C)CC)nn3)CC2)n1,?,3,?,11%,27%,?
C=C1CCN(C(Cc2ccccc2)C(=O)OC)S(=O)(=O)c2ccc(F)cc21 (stereo unspecified),56µM*,-8,-24%,12%,-17%,-20%
CCc1ccc(-c2n[nH]nc2C2=CC(=O)C[C@H](c3ccc(F)cc3)C2)cc1,-12%,0,?,6%,-11%,-3%

# Source: PubChem (National Center for Advancing Translational Sciences (NCATS))
